Active and inactive are the calls of the source. How the calls were made is not given here.

Pantothenate synthetase (Mycobacterium tuberculosis (strain ATCC 25618 / H37Rv)), sequence (P9WIL5 whole entry, looked up): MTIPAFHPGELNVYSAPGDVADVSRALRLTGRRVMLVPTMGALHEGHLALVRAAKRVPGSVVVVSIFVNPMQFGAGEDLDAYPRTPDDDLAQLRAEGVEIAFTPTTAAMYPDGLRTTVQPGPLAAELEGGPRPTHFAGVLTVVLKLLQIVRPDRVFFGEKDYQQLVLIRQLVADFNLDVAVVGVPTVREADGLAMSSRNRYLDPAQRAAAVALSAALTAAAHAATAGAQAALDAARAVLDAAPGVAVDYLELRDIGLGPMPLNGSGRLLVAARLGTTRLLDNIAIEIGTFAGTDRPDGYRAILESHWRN

The assay has as its target Pantothenate synthetase (Mycobacterium tuberculosis (strain ATCC 25618 / H37Rv)) (UniProt P9WIL5). Kind of assay: Recombinant Mtb pantothenate synthetase (PanC) inhibitors, coupled enzyme, confirmatory (AID 375).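 Further: 0% = full reaction with vehicle and 100% = no enzyme background.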 Conditions: coupled enzyme assay; at 10 µM, active compounds read high.
In general, inhibition refers to the share of the control response that was lost under treatment. On to `CN(CC(=O)Nc1ccc(F)c(Cl)c1)S(=O)(=O)c1cccc2nsnc12`, for which the inhibition is 0% (inactive).
With `COc1ccc(-c2ccc(-c3noc(-c4ccccc4)n3)c(OC)n2)cc1`, the inhibition is 3% (inactive).
The figure for `O=S(=O)(c1ccccc1)c1nc(-c2ccco2)oc1NCCCN1CCOCC1` is 0% (inactive).
Consider `COc1ccccc1N1CCN(C(=O)c2cc(C3CC3)on2)CC1`, for which the inhibition was 3% (inactive).
As to `CC(=O)c1cccc(-n2nnnc2SCC(=O)N2CCCC2)c1`, the inhibition is 5% (inactive).
On to `CCc1ccccc1OCCCCN1CCCC1`, for which the inhibition was 0% (inactive).
Consider `CCOc1ccccc1NC(=O)CCN1CCN(S(=O)(=O)c2ccc(Br)cc2)CC1`, for which the inhibition was 0% (inactive).
As to `CC1CN=C(N(C(=O)Nc2ccccc2)c2ccc(S(=O)(=O)N3CCOCC3)cc2)S1` (stereo not given), the inhibition was 0% (inactive).
Consider `CCCN1Cc2cccc(C(=O)NC3CCCC3)c2C1=O`, for which the inhibition was 0% (inactive).
Regarding `COC(=O)c1ccc(-c2sc3nc(N4CCOCC4)c4c(c3c2N)CCCC4)o1`, the inhibition was 0% (inactive).
In the case of `COc1ccccc1OCc1ccc(C(=O)Nc2ccncc2)o1`, the inhibition is 2% (inactive).
For the compound `O=C(NCC(c1cccnc1)N1CCN(c2ccccc2)CC1)c1ccc2c(c1)OCO2` (stereo not given), the inhibition is 0% (inactive).
Turning to `Cc1ccc2oc(=O)c3cnn(CC(=O)N4CCCc5ccccc54)c3c2c1`, the inhibition was 1% (inactive).
Turning to `Nc1c(C(=O)NCc2ccco2)nnn1Cc1ccccc1`, the inhibition is 2% (inactive).
For the compound `COc1ccc(S(=O)(=O)N2CCCC(C(=O)NCc3ccccn3)C2)cc1` (stereo not given), the inhibition is 7% (inactive).
Under `O=C(C1CC1)N(Cc1ccco1)c1nc(-c2ccccc2)cs1` stands 1% (inactive).
Under `CCc1nc2sc3c(c2c(=O)o1)CCCC3` stands 0% (inactive).
Under `CCNS(=O)(=O)c1ccc(S(=O)(=O)N(Cc2ccccn2)C2CCCCC2)cc1` stands 1% (inactive); under `CCOc1ccc(S(=O)(=O)n2nc(C)cc2C)c2ccccc12`, 0% (inactive); under `CCOC(=O)c1[nH]c2ccccc2c1NC(=O)C(CC)CC`, 8% (inactive).
Take `CC(=O)N(C(C)=O)c1ncc2c([nH]c3ccccc32)c1C#N`: the inhibition was 0% (inactive).
With `CCOC(=O)c1sc2nc(N3CCCC3)c3c(c2c1N)CC(C)(C)OC3`, the inhibition is 0% (inactive).
Under `NCc1cccc(-n2cccn2)c1` stands 0% (inactive); under `COc1ccc2c(=O)c3c(=O)n(Cc4ccco4)c(C(C)C)nc3oc2c1`, 0% (inactive).
For the compound `CCCn1c2ccccc2c2nnc(SCC(=O)OCC)nc21`, the inhibition is 6% (inactive).
On to `Cc1ccc(-n2nnnc2SCC(=O)Nc2c(C)n(C)n(-c3ccccc3)c2=O)cc1`, for which the inhibition was 0% (inactive).
With `O=C(CN1C(=O)CSC1=O)Nc1ccc(N2CCOCC2)cc1`, the inhibition is 7% (inactive).
With `COc1cc(C2NC(=O)NC(C)=C2C(=O)OCC2CCCO2)ccc1O` (stereo not given), the inhibition was 0% (inactive).
`CCOc1cc(CN2CCN(C(=O)c3ccco3)CC2)ccc1OC`: the inhibition is 9% (inactive).
`Fc1ccccc1-c1nc(NCCCN2CCOCC2)c2ccccc2n1`: the inhibition was 0% (inactive).
For `COc1ccc(CCNC(=O)COc2ccc(S(=O)(=O)N3CCOCC3)cc2)cc1`, the inhibition is 6% (inactive).
On to `CN(C)c1ccc(NC(=O)c2cc3c(=O)n4ccccc4nc3n2C)cc1`, for which the inhibition was 7% (inactive).
As for `COc1ccccc1CC(NC(C)=O)C(=O)NC1CCN(c2nnnn2-c2ccccc2)CC1` (stereo not given), the inhibition was 0% (inactive).
The figure for `COc1ccc(-c2noc(CCC(=O)Nc3nc4ccccc4s3)n2)cc1` is 0% (inactive); for `N#Cc1ccccc1Cn1c(=O)n(Cc2ccc(C(=O)NCc3ccco3)cc2)c(=O)c2sccc21` it is 9% (inactive).
Consider `O=C(COC(=O)C1CC2C=CC1C2)Nc1ccc2c(c1)OC(F)(F)O2` (stereo not given), for which the inhibition is 0% (inactive).
Take `CC(Oc1ccccc1)C(=O)Nc1ccc(S(=O)(=O)NCC2CCCO2)cc1` (stereo not given): the inhibition was 1% (inactive).
For `CN1CCN(C(=O)C2(NC(=O)Nc3cccc(F)c3)CCCCC2)CC1`, the inhibition is 0% (inactive).
Regarding `COc1ccccc1NC(=O)c1cc2n(n1)C(C(F)(F)F)CC(c1ccc3c(c1)OCO3)N2` (stereo not given), the inhibition is 0% (inactive).
On to `Cc1cc2c(c(=O)n1CCN(C)C)C(c1ccncc1)C(C#N)=C(N)O2` (stereo not given), for which the inhibition was 0% (inactive).

Source of the values: PubChem BioAssay.
